Among the data in publication PMC10726135, “HNF4α isoforms regulate the circadian balance between carbohydrate and lipid metabolism in the liver” are binding signal values, retold here.

Whole data set: some 18,000 sequences, median “log2 normalized intensity” near 0.36, cut for the highest 2% near 7.3. What follows is part of a selection rich in the highest values, with near analogues and random picks from the rest.

The target of the experiment is T1, HNF4alpha8 (COS-7 nuclear extract) (Homo sapiens, UniProt P41235-5 1-452).
T1 sequence: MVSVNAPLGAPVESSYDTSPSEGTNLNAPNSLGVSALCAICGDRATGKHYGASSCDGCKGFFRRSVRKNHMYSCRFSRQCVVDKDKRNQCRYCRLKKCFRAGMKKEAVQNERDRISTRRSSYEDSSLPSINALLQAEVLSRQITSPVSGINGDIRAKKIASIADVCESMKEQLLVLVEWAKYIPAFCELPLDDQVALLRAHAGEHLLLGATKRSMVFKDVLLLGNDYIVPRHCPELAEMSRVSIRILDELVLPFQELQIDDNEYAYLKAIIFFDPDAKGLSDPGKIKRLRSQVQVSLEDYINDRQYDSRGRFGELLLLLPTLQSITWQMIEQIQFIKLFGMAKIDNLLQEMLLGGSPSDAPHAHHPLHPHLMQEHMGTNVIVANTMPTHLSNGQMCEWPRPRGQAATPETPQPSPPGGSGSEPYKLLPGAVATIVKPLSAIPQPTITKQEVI
The experiment in a line: protein-binding microarray; COS-7 nuclear extract on double-stranded Agilent 4x180k PBM; binding buffer, salt, pH and temperature not given in the material; high values mean tight binding. Particulars: chain copies: 2; label: 3' end of strand 1 on the slide; dsDNA, one strand shown. An outline of the steps: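 Using CaPO4, COS-7 cells were transiently transfected with a human HNF4α isoform expression vector, and their nuclear extracts were applied to a custom Agilent SurePrint G3 4x180k double-stranded oligonucleotide array (~60 nt; ~44,000 test sequences in quadruplicate). Bound HNF4α was imaged at 2-µm resolution with an Agilent G2565CA scanner. Agilent software supplied the background-corrected, normalized gProcessedSignal that serves as the binding signal.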
Turning to “CTTTGGCCAAGGGCAGTGTTTGCCCAGCTTGCCTAGGGAGATTAGAGTATCGGTCGA”, the binding signal stood at 0.731 log2 normalized intensity.
“CCGCCCACCCTTTTTTTTCTTTCTTTTCCCGCCTAGGGAGATTAGAGTATCGGTCGA”: the binding signal worked out at 1.46 log2 normalized intensity.
As for “AAATGTAATCAGCAAGTTTTATATGAAAACGCCTAGGGAGATTAGAGTATCGGTCGA”, the binding signal stood at 0.415 log2 normalized intensity.
For the sequence “GAATCAATGCCTGATTCCAAAGTCCACTTTGCCTAGGGAGATTAGAGTATCGGTCGA”, the binding signal stood at 7.71 log2 normalized intensity.
In the case of “AAGATAATGGGTCCGAAGGTCAGCTGACCAGCCTAGGGAGATTAGAGTATCGGTCGA”, the binding signal stood at 5.57 log2 normalized intensity.
“CCTATGGTATGTATGGAATGTCACTTTCTGGCCTAGGGAGATTAGAGTATCGGTCGA”: the binding signal stood at 1.79 log2 normalized intensity.
Take “TCCTATTCGGTGCTGACCTTTGTTCACATTGCCTAGGGAGATTAGAGTATCGGTCGA”: the binding signal was determined as 6.64 log2 normalized intensity.
With “CCTCCATTAACTAACCTTTGAACCAGATGGGCCTAGGGAGATTAGAGTATCGGTCGA”, the binding signal was 5.69 log2 normalized intensity.
Next, “CTTTCTATCAGCTCTCCGTGGACTTTGCCCGCCTAGGGAGATTAGAGTATCGGTCGA”: 9.95 log2 normalized intensity; “ATCTCAGCTCACTGTAACCTTTGCCCCCCTGCCTAGGGAGATTAGAGTATCGGTCGA”: 9.22 log2 normalized intensity.
On to “GTTATCACAGGCTTGGAATGTTTCTGTATCGCCTAGGGAGATTAGAGTATCGGTCGA”, for which the binding signal was found to be 0.74 log2 normalized intensity.
Next, “GGGGAGGGCAGGGTCAGAACCTGCCCATGAGCCTAGGGAGATTAGAGTATCGGTCGA”: 0.0112 log2 normalized intensity.
For “TTTGTGATTACATTGAGTCCACTGAGATCAGCCTAGGGAGATTAGAGTATCGGTCGA”, the binding signal came out at 1.91 log2 normalized intensity.
Next, “TACCATGGGAGACCTCAGGGGTCATCAGATGCCTAGGGAGATTAGAGTATCGGTCGA”: 3.08 log2 normalized intensity.
Next, “TGACCTTGCAGTGGCAAGGCAAAAGAGACAGCCTAGGGAGATTAGAGTATCGGTCGA”: 0.892 log2 normalized intensity; “TTTATGACCTTTGACTGCAGAAGATAAGAAGCCTAGGGAGATTAGAGTATCGGTCGA”: 4.5 log2 normalized intensity; “ATTTGGACTTTTACTCTTAGAGATAATGGGGCCTAGGGAGATTAGAGTATCGGTCGA”: 2.47 log2 normalized intensity.
Turning to “GCCACATCCTGTCTCCTTTAACCTTCATTCGCCTAGGGAGATTAGAGTATCGGTCGA”, the binding signal is 1.97 log2 normalized intensity.
Then “GCAGTTTAGAGAAAGGGTCAAAGGTTAAGCGCCTAGGGAGATTAGAGTATCGGTCGA”, with 9.04 log2 normalized intensity; and “TGCCAAGGAGCCTCTGCAACCTTTGCTCTCGCCTAGGGAGATTAGAGTATCGGTCGA”, with 6.62 log2 normalized intensity; and “ACTTCGCTGGAGGTGTTAAAGTGCCATTGAGCCTAGGGAGATTAGAGTATCGGTCGA”, with 1.75 log2 normalized intensity.
Consider “TTTTTTTTCTTAATTGCCCTTTGCCCTTTGGCCTAGGGAGATTAGAGTATCGGTCGA”, for which the binding signal was found to be 9.03 log2 normalized intensity.
Consider “AGGTTCCTCGCCTATGGTATGTATGGAATGGCCTAGGGAGATTAGAGTATCGGTCGA”, for which the binding signal came out at 2.2 log2 normalized intensity.
As for “GATACAACGGTTCAAAGGACAGACTTTGGAGCCTAGGGAGATTAGAGTATCGGTCGA”, the binding signal stood at 4.08 log2 normalized intensity.
Next, “AACACAGGTGACCTTTGCTCCGGTTCCCAAGCCTAGGGAGATTAGAGTATCGGTCGA”: 7.12 log2 normalized intensity; “TCTTCTTCTGGGGACTTCGGTCTTTTTTCTGCCTAGGGAGATTAGAGTATCGGTCGA”: 2.67 log2 normalized intensity.
“GACATAACACAGGTGACCTTTGCTCCGGTTGCCTAGGGAGATTAGAGTATCGGTCGA”: the binding signal came out at 7.92 log2 normalized intensity.
Consider “TATGTCTCTCCTATTCAGGTATTTGCTCTGGCCTAGGGAGATTAGAGTATCGGTCGA”, for which the binding signal worked out at 0.488 log2 normalized intensity.
Then “GTCCCAGGGCAAAGGTCACCAGCTAAGCTGGCCTAGGGAGATTAGAGTATCGGTCGA”, with 6.21 log2 normalized intensity.
With “TCTAAGACATAACACAGGTGACCTTTGCTCGCCTAGGGAGATTAGAGTATCGGTCGA”, the binding signal came out at 8.96 log2 normalized intensity.
Next, “AAGCTCTGGAGTCCAAAGGTCAGCAAGCCTGCCTAGGGAGATTAGAGTATCGGTCGA”: 8.14 log2 normalized intensity.
As to “CAGTTGACCTTTGAACACCACAAGTTTGAAGCCTAGGGAGATTAGAGTATCGGTCGA”, the binding signal came out at 6.74 log2 normalized intensity.
For the sequence “GGCCAGATAAAGCAGGTTGTACCTTGACCCGCCTAGGGAGATTAGAGTATCGGTCGA”, the binding signal is 9.73 log2 normalized intensity.
As for “TTCCTGCATTAACATCAACATGGACTTTGAGCCTAGGGAGATTAGAGTATCGGTCGA”, the binding signal was 9.28 log2 normalized intensity.
Then “CTGAGGTTAAAGTCCACATTCTTTAGCATAGCCTAGGGAGATTAGAGTATCGGTCGA”, with 6.12 log2 normalized intensity.
On to “AATTCTCATGGAGGACTTTGGCCTTTTGTGGCCTAGGGAGATTAGAGTATCGGTCGA”, for which the binding signal came to 6.71 log2 normalized intensity.
Then “ATGGCCAGCCTTTGGACTTTGAACTGCAACGCCTAGGGAGATTAGAGTATCGGTCGA”, with 10.1 log2 normalized intensity; and “GTGTTTAATGTTTTCATTCTGATTTGCACAGCCTAGGGAGATTAGAGTATCGGTCGA”, with 0.934 log2 normalized intensity.
With “GTGTTTGTCCTTTGTTGCAATGCTGGAACAGCCTAGGGAGATTAGAGTATCGGTCGA”, the binding signal was 1.28 log2 normalized intensity.
Then “AGGTCATGCATAGAAGTATGTCTGGGATTTGCCTAGGGAGATTAGAGTATCGGTCGA”, with 0.935 log2 normalized intensity.
For “GTGACTTGAAAGGGACTTAGAATCGAATTGGCCTAGGGAGATTAGAGTATCGGTCGA”, the binding signal came to -0.0805 log2 normalized intensity.
As for “TCACACAAATGGATCTTTCTTCAAAAAGAGGCCTAGGGAGATTAGAGTATCGGTCGA”, the binding signal was -0.0678 log2 normalized intensity.
Next, “ACTTTAACCTTTAGATTACTAGGAATTGATGCCTAGGGAGATTAGAGTATCGGTCGA”: 1.53 log2 normalized intensity; “CCACTGGTGTAAGCTCTGGAGTCCAAAGGTGCCTAGGGAGATTAGAGTATCGGTCGA”: 4.54 log2 normalized intensity.
For the sequence “GCTTTTGGAAGGACTTCGAATGGTATGCTAGCCTAGGGAGATTAGAGTATCGGTCGA”, the binding signal stood at -0.468 log2 normalized intensity.
Next, “TGGGCCAGGTATTTGGACTTTTTGTAGTTTGCCTAGGGAGATTAGAGTATCGGTCGA”: 3.34 log2 normalized intensity; “CAGCTGTTATCTCTTTTGTGATAGAATGAAGCCTAGGGAGATTAGAGTATCGGTCGA”: 1.89 log2 normalized intensity.
Next, “ATAGCAAACACGATTGGATGGAAGGTCCTTGCCTAGGGAGATTAGAGTATCGGTCGA”: 0.748 log2 normalized intensity.
As for “TCAGATAGCTTTAGCCGGACTTTGTCCTTTGCCTAGGGAGATTAGAGTATCGGTCGA”, the binding signal is 8.54 log2 normalized intensity.
For “GGGGAGGGCATGGACTTTGGAATTAAGGAGGCCTAGGGAGATTAGAGTATCGGTCGA”, the binding signal stood at 5.91 log2 normalized intensity.
As to “TTTGGACCTGGCCTGCGGGGTCAGGCCGTGGCCTAGGGAGATTAGAGTATCGGTCGA”, the binding signal is 2.71 log2 normalized intensity.
With “TGGACTTTGGAATTAAGGAGATTTGGCTTTGCCTAGGGAGATTAGAGTATCGGTCGA”, the binding signal is 5.99 log2 normalized intensity.
Then “TCTACTCCCTGTTCTTACACCTGCTCCCCTGCCTAGGGAGATTAGAGTATCGGTCGA”, with 2.97 log2 normalized intensity; and “CATTCTCTAATCAGGTCGCTGCCTGCCCCTGCCTAGGGAGATTAGAGTATCGGTCGA”, with 3.39 log2 normalized intensity.
